How the values were obtained:
Experiment in all cases: log2 ratio of Biotin-Ahx-Ub-VS probe labelling (fragment/DMSO); higher = less target engagement (more negative = stronger competition), active = hit call of the paper (q ≤ 0.05, log2 ratio ≤ -1)
Details in all cases: compound concentration: 200 uM; treatment time: 3 h
OTUD6B = biological target: T1, OTUD6B (UniProt Q8N6M0)
T1 sequence (whole entry): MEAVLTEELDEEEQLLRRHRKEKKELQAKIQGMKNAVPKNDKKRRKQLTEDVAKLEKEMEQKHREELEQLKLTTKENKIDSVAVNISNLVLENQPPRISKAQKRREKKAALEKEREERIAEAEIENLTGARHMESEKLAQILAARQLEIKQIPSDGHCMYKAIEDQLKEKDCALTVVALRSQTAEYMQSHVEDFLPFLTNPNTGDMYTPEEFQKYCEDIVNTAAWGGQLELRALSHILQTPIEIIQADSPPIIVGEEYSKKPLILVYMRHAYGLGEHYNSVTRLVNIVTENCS
In short: (§1)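 Fragment (200 µM) or vehicle was incubated for 3 h with triplicate HEK293T lysate samples of 495 µg, which were then treated with Biotin-Ahx-Ub-VS at 0.5 µM final for 1 h. Labelled DUBs were enriched on NeutrAvidin, digested with LysC and trypsin, and analysed by diaPASEF LC-MS/MS. Values are average log2 fragment/vehicle ratios from an unpaired t-test on global-median-normalised Spectronaut label-free quantities, using proteins with ≥2 unique peptides.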

OTUD7B = biological target: T2, OTUD7B (UniProt Q6GQQ9)
T2 sequence (whole entry): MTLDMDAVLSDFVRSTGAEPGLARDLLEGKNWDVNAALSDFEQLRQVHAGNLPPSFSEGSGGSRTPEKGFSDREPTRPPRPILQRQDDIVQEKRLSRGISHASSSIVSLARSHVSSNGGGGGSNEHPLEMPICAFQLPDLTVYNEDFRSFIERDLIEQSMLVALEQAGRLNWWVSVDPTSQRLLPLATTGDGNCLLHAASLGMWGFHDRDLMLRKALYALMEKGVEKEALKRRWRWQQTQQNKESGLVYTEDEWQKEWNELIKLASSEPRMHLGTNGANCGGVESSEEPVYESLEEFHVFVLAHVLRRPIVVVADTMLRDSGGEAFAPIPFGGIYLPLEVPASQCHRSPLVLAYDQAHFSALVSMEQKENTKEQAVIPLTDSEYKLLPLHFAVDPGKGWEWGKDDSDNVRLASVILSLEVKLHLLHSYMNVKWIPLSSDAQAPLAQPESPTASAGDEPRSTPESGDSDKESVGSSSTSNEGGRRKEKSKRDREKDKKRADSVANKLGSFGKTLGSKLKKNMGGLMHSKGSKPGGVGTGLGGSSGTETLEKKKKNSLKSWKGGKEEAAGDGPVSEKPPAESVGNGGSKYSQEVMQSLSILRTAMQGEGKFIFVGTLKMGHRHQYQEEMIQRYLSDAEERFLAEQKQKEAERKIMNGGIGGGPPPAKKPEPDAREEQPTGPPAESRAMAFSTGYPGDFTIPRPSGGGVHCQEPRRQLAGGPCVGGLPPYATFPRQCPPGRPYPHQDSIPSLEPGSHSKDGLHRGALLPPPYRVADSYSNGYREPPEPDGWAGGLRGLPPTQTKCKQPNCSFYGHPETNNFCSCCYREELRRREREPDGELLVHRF
In short: as §1

PRPF8 = PRPF8 (UniProt Q6P2Q9)
In short: as §1

PSMD7 = biological target: T3, PSMD7 (UniProt P51665)
T3 sequence (whole entry): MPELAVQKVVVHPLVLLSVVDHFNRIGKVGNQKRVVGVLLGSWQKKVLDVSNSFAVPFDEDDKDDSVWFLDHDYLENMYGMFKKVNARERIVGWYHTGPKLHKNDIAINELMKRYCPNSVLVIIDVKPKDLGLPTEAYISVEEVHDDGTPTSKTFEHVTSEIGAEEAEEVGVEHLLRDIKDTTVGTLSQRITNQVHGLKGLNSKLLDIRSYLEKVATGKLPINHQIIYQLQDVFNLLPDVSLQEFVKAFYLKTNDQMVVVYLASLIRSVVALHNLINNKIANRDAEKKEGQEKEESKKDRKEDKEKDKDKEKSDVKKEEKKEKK
In short: as §1

UCHL1 = UCHL1 (UniProt P09936)
UCHL1, sequence (P09936 whole entry, looked up): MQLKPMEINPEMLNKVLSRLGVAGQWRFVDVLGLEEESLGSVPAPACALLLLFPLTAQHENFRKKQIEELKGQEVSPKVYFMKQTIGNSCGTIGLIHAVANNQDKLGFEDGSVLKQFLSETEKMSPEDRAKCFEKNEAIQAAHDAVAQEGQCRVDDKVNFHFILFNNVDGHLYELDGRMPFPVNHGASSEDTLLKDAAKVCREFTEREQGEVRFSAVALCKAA
In short: as §1

UCHL3 = biological target: T4, UCHL3 (UniProt P15374)
T4 sequence (whole entry): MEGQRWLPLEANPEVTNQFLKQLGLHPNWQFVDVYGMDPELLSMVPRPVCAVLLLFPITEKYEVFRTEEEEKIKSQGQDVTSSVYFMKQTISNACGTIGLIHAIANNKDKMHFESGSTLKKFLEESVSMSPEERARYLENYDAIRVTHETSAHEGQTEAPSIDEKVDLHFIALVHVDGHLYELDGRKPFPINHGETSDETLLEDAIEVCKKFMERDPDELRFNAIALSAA
In short: as §1

UCHL5 = biological target: T5, UCHL5 (UniProt Q9Y5K5)
T5 sequence (whole entry): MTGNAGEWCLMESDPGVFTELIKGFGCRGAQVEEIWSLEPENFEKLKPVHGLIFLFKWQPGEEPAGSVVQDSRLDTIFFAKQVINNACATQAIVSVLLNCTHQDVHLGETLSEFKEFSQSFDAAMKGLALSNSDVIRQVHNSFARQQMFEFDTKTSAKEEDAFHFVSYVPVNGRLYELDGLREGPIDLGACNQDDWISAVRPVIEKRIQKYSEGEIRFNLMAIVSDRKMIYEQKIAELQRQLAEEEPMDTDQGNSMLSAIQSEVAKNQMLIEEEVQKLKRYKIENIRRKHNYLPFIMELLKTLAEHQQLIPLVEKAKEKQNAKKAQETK
In short: as §1

USP10 = USP10 (UniProt Q14694)
USP10, sequence (Q14694 whole entry): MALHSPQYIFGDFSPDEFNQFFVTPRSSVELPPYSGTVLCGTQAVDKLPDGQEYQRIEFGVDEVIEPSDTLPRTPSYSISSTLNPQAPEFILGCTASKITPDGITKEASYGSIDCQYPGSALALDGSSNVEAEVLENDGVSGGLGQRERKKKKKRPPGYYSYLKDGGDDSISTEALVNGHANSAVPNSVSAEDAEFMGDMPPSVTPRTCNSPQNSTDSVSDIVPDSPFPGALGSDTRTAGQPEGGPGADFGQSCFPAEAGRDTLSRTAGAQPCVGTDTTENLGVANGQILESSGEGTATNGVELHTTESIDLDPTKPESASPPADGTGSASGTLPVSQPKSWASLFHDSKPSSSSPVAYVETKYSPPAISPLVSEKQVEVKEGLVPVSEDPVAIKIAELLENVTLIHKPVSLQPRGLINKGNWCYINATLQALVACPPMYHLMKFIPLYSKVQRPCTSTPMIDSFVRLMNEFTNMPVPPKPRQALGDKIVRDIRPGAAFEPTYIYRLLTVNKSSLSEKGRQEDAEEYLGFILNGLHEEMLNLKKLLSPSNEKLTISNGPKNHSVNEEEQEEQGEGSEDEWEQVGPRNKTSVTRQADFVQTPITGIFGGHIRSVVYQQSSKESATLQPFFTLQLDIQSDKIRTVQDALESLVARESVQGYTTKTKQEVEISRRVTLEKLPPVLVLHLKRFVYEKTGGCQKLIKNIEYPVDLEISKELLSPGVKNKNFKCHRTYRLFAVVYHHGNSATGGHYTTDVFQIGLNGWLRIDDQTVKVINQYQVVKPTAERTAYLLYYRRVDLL
In short: as §1

USP15 = biological target: T6, USP15 (UniProt Q9Y4E8)
T6 sequence (whole entry): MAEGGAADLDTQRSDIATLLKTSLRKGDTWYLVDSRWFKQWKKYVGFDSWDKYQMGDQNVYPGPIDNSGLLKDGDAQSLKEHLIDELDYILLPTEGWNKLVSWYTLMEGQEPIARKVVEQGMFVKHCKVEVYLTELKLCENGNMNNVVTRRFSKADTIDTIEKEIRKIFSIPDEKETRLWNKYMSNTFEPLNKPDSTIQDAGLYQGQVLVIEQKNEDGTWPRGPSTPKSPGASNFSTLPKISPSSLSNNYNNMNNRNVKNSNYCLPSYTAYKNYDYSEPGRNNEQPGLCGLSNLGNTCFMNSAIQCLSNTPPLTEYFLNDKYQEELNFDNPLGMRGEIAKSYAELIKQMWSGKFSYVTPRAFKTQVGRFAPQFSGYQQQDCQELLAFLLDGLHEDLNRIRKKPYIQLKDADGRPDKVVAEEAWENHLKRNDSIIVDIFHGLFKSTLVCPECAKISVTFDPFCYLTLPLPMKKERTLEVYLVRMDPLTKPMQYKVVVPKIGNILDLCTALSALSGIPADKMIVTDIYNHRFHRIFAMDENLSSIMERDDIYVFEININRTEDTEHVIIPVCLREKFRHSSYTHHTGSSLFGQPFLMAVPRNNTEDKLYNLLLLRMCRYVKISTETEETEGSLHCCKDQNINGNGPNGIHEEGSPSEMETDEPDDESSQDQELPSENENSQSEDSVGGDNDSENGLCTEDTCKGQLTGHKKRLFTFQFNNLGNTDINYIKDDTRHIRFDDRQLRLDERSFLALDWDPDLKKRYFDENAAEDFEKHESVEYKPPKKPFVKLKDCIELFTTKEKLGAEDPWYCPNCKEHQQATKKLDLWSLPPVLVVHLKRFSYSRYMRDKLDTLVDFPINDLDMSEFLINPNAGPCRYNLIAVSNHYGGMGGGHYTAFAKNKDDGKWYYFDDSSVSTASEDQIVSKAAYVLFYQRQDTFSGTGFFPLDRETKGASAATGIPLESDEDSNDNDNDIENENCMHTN
In short: as §1

USP16 = USP16 (UniProt Q9Y5T5)
USP16, sequence (Q9Y5T5 whole entry, looked up): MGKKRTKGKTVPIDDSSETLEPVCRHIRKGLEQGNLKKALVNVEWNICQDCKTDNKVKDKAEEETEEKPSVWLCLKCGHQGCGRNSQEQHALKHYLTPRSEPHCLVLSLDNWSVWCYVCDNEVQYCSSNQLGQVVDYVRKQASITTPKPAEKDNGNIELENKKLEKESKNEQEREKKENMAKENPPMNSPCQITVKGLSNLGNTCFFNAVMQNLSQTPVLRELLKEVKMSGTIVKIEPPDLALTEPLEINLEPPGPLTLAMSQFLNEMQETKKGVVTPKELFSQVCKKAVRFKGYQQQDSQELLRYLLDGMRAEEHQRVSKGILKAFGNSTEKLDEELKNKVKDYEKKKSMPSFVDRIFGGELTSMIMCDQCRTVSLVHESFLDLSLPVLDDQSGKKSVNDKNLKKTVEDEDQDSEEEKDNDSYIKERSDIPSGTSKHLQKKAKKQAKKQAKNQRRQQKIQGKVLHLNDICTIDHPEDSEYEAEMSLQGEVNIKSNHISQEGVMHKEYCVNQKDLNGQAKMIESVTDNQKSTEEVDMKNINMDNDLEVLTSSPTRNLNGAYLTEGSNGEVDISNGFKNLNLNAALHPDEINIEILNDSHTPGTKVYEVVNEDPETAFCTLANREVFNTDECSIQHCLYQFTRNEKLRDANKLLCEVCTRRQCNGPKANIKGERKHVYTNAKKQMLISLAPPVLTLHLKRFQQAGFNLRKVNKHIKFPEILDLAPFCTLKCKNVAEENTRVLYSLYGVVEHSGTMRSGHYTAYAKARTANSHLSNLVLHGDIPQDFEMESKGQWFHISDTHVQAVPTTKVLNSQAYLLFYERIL
In short: as §1

Measured: log2 ratio of Biotin-Ahx-Ub-VS probe labelling

O=C(CCl)N1CCOCCC1c1ccccc1 (stereo not given)
active: UCHL1 -1.93
inactive: OTUD6B -0.163 | OTUD7B -0.354 | PRPF8 -0.148 | PSMD7 0.00247 | UCHL3 0.325 | UCHL5 -0.0371 | USP10 -0.182 | USP15 0.0371 | USP16 -0.424

— the supplement of paper PMC11732987, “Enantioselective OTUD7B fragment discovery through chemoproteomics screening and high-throughput optimisation” (Communications Chemistry, 2025)
